Compounds without any hit were thinned out: in the full panel of roughly 83,000, 20% have a hit.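 Single-concentration screen, 48 h exposure, 96-well plates. Endpoint: percent growth. Below 10 = active.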 Unmarked numbers belong to inactive results. Calls of active or inactive are those of the source.
System: SNB-75 CNS
Test: NCI-60 one-dose screen, 48 h (100 = growth as untreated, 0 = no growth, -100 = all killed)
Conditions: 10 µM unless noted

First: S=c1sc2c(Cl)nc(-c3cccnc3)nc2n1-c1ccccc1
Second: CCCn1cc2c(=O)nc3sc(Cc4ccccc4)c(C)n3c2n1
The growth of the first is lower: 57.1% for the first, 97.6% for the second.

Going from `CN(C)Cc1ccc(O)c(C(=O)O)c1` to `CC(=O)n1nc(C(=O)OC(C)(C)c2ccccc2)c2ccccc21`, the growth falls from 108% to 80.8%.

Compared with `CN(/C(N)=N/N=C/c1c2ccccc2cc2ccccc12)C1CCCCC1`, `CS(=O)(=O)c1ccc(-c2cnn3ccc(-c4cccc(S(=O)(=O)C5CC5)c4)nc23)cc1` is lower in growth: 57.2% for the first, 14% for the second.

First: COc1ccc(/C=C(\C#N)n2nnc3ccc(Cl)cc32)cc1
Second: Oc1c(Br)cc(Br)c2ccc(Cn3cc(-c4ccc(C(F)(F)F)cc4)nn3)nc12
The growth of the first is lower: 20.4% for the first, 77.2% for the second.

Compared with `Cc1sc2nc(NCCc3c[nH]c4ccc(Cl)cc34)[nH]c(=O)c2c1C`, `Cn1c(I)c(C#CCO[Si](C)(C)C(C)(C)C)c(=O)[nH]c1=O` is higher in growth: 23.5% for the first, 99.9% for the second.

`C=C(C)[C@@H]1CC[C@]2(CO)CC[C@]3(C)[C@H](CC[C@@H]4[C@@]5(C)CC[C@H](NCO)C(C)(C)[C@@H]5CC[C@]43C)[C@@H]12` was tested, and the growth was -94.7% (active).
For `CCN1C(=S)N(c2ccccc2)C2NC(=S)N(/N=C/C=C/c3ccccc3OC)C21` (centres undefined), the growth was -1.02% (active).
In the case of `CCN(C)S(=O)(=O)Nc1cccc(Nc2ncnc3cc(NC(=O)CCl)ccc23)c1Cl`, the growth is reported as 6.04% (active).
For `Nc1[nH]n2cc(-c3ccccc3)nc2c1N=Nc1ccc(S(N)(=O)=O)cc1`, the growth was 1.09% (active).

— PubChem BioAssay (NCI)
